Measured values from PubChem BioAssay.
This is one part of the list. Unmarked numbers belong to inactive results. Calls of active or inactive are those of the source.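 The calls were made as follows, unless noted: active = dye signal at least 3 control SD above or below untreated wells in both duplicates, raw fluorescence within 3, either direction; inactive = the rest.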

Key:
[1] = target: Inward rectifier potassium channel 2 (Mus musculus) (UniProt P35561); test: mouse Kir2.1 channel blockers, retest, confirmation, cell-based, FluxOR thallium flux, duplicate (AID 2032;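 active = Primary-screen hit whose thallium flux fell at least 3 control SD below untreated wells in both duplicates, with normal baseline fluorescence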); conditions: Kir2.1-expressing cells, FluxOR thallium flux fluorescence, at 10 µM; hits give low values
Inward rectifier potassium channel 2 (Mus musculus), sequence (P35561 whole entry, looked up): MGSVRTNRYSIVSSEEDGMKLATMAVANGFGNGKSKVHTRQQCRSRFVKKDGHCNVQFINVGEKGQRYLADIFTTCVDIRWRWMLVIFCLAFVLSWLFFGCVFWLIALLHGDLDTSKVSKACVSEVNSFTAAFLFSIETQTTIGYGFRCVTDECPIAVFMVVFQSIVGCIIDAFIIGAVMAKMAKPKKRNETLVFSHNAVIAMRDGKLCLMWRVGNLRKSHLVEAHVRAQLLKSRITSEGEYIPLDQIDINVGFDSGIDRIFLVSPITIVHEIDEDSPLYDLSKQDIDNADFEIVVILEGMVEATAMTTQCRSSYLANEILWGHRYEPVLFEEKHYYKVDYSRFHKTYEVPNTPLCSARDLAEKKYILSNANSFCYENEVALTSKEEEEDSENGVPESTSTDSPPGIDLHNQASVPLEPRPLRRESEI

[2] = nonspecific thallium flux effects in parental HEK293 cells, confirmation, counter-screen for Kir2.1 inhibitor project, cell-based, FluxOR thallium flux, duplicate, single concentration (AID 2105); conditions: FluxOR thallium flux fluorescence, at 10 µM; 0% = unstimulated blank wells;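 as to FluxOR signal as % of negative control (100 = no effect): percent is based on the flux ratio of peak minus minimum fluorescence over baseline F0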
[3] = target: Voltage-gated inwardly rectifying potassium channel KCNH2 (Homo sapiens) (UniProt Q12809); test: hERG channel inhibition, counter-screen for Kir2.1 inhibitor project, cell-based, thallium flux (AID 2236; call rule not given here;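 also: host cells are CHO cells stably expressing hERG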); conditions: hERG-expressing cells, at 10 µM; hits give high values
Voltage-gated inwardly rectifying potassium channel KCNH2 (Homo sapiens), sequence (Q12809 whole entry, looked up): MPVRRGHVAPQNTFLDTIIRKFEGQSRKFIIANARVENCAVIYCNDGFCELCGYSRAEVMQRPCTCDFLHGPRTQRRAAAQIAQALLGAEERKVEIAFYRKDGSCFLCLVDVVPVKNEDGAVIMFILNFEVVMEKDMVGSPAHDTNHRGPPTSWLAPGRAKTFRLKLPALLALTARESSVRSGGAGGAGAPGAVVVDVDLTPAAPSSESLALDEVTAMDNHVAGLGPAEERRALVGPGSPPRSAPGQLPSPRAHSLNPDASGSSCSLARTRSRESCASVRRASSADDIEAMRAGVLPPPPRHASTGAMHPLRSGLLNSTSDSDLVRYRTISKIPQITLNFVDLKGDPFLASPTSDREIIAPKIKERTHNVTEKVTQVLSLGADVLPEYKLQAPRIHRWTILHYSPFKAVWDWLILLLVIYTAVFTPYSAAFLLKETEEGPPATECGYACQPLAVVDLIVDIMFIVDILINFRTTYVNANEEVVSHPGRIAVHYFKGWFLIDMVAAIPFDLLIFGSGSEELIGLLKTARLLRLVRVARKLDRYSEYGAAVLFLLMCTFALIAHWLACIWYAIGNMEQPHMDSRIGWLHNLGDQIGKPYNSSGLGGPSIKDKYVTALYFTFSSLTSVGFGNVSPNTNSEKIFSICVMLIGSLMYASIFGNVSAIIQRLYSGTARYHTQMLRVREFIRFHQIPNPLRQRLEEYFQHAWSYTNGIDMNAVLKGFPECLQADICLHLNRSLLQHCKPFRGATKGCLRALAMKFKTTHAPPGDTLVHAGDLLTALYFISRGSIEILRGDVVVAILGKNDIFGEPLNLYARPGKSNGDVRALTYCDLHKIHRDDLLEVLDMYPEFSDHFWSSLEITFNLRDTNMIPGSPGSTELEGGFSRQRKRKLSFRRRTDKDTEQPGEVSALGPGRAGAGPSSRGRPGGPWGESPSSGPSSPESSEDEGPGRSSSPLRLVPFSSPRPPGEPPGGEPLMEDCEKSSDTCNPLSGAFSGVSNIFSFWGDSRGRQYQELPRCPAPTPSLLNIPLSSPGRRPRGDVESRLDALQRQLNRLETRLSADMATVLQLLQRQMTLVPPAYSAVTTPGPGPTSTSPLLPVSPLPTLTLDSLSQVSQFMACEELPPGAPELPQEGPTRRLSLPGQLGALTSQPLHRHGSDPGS

[4] = target: Potassium channel subfamily K member 9 (Homo sapiens) (UniProt Q9NPC2); test: KCNK9 channel inhibition, selectivity assay for Kir2.1 inhibitor project, cell-based (AID 2329; call rule not given here); conditions: KCNK9-expressing cells, ion flux inhibition, at 10 µM; hits give high values
[5] = target: Inward rectifier potassium channel 2 (Mus musculus) (UniProt P35561); test: mouse Kir2.1 channel blockers, Kir2.1 inhibitor project, cell-based, secondary, automated electrophysiology (AID 463252; call rule not given here); conditions: Kir2.1 cells, automated patch-clamp current inhibition, at 25 µM; hits give high values
[6] = parental HEK293 membrane potential modulation, confirmation, counter-screen for TRPC6 modulator project, cell-based (AID 488924;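 active = membrane potential signal moves up or down beyond 5 SD from buffer-only wells, on both duplicate plates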); conditions: parental HEK293, membrane potential dye fluorescence; at 10 µM
[7] = modulation of acetylcholine-evoked membrane potential, parental HEK293, confirmation, counter-screen for TRPC6 modulator project, cell-based, second counter-screen, membrane potential dye (AID 488926;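 active = membrane potential signal drops by more than 5 SD from the mean control signal, in both duplicate plates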); conditions: parental HEK293, membrane potential dye fluorescence; at 10 µM; after compound, maximal acetylcholine stimulation
[8] = system: Transient receptor potential cation channel subfamily C member 4 (mouse); test: TRPC4 modulation by TRPC6 hit compounds, confirmation, selectivity assay for TRPC6 modulator project, cell-based, HEK293 TRPC4/mu-opioid, membrane potential dye, mouse (AID 488927;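 active = membrane potential signal moved up or down beyond 5 SD of buffer control wells, in both duplicate plates, actives on both sides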;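 also: plate controls were assay buffer wells for no effect and DAMGO maximal-effect wells for full effect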); conditions: membrane potential fluorescence, at 10 µM
[9] = system: TRPC4 (transient receptor potential cation channel C4), mouse; test: TRPC4 inhibition by TRPC6 hit compounds, confirmation, selectivity assay for TRPC6 modulator project, cell-based, second screen, HEK293 TRPC4/mu-opioid, membrane potential dye (AID 488928;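 active = drop in membrane potential signal beyond 5 SD of the control wells in both duplicate plates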;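 also: TRPC4 counter screen for TRPC6 hits run under conditions tuned for TRPC6 not TRPC4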); conditions: membrane potential dye fluorescence, at 10 µM, stimulated with maximal-effect DAMGO; hits give high values
[10] = target: Short transient receptor potential channel 6 (Mus musculus) (UniProt Q61143); test: mouse TRPC6 channel inhibitors, confirmation, HEK293 cells, membrane potential dye, duplicate (AID 488960;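 active = fluorescence ratio falls more than 5 SD below the full-stimulation control mean, in both duplicate runs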;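 also: integrated fluorescence ratio of peak minus minimum over baseline after agonist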); conditions: ACh-evoked depolarization, at 10 µM; hits give high values
Short transient receptor potential channel 6 (Mus musculus), sequence (Q61143 whole entry, looked up): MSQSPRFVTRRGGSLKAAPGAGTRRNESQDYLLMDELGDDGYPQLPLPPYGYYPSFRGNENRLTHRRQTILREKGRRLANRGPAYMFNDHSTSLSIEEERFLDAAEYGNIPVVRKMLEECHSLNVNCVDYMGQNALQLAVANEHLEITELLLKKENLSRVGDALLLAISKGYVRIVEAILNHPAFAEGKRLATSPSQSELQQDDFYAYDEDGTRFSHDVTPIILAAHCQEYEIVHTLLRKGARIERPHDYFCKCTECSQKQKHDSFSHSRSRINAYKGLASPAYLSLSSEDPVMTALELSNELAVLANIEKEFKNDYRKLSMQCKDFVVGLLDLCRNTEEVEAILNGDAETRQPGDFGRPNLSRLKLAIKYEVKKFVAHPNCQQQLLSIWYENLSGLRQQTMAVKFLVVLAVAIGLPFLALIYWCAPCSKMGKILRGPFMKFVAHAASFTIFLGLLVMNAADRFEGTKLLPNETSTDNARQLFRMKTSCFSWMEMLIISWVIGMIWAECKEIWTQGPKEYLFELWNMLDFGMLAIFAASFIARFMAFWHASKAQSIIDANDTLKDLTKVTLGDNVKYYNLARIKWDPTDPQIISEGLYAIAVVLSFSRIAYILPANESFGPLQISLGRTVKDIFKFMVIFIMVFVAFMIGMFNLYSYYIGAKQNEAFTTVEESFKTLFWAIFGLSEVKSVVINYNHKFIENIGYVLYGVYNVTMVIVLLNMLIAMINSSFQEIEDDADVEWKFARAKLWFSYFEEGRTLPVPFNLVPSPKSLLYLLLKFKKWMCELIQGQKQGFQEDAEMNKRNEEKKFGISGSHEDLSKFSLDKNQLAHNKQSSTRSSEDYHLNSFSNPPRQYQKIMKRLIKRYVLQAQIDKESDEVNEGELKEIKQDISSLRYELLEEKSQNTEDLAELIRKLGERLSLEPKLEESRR

[11] = target: Short transient receptor potential channel 6 (Mus musculus) (UniProt Q61143); test: mouse TRPC6 channel activators, confirmation, HEK293 cells, membrane potential dye, duplicate (AID 488961;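 active = ratio signal rise beyond 5 SD above unstimulated control wells' mean, seen in both duplicate runs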;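 also: plate controls were buffer EC0 wells for no effect and acetylcholine ECmax response for full effect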); conditions: HEK293-TRPC6 membrane potential dye fluorescence, FDSS, at 10 µM; hits give high values

For `CCCCCCCCn1c2c(c(=N)c3c1CCC3)CCCC2`, which Tl flux remaining, % of negative control (hits give low values) [1] is on record?
The Tl flux remaining, % of negative control (hits give low values) was 10% (active).

What about the outcome [2] of the same compound?
Its outcome is “inactive”.

For `CCn1cc(CCC(=O)NCc2ccc(F)cc2)c2ccccc21`, which Tl flux remaining, % of negative control (hits give low values) [1] is on record?
Its Tl flux remaining, % of negative control (hits give low values) is 56.5% (active).

What about the outcome [2] of the same compound?
Its outcome is “inactive”.

For `O=C(CCl)N(Cc1cccc([N+](=O)[O-])c1)c1cccc(Cl)c1`, which outcome [1] is on record?
The outcome was “inactive”.

What about the outcome [2] of the same compound?
The outcome was “inactive”.

What does the source list for `CCCCCCCCCCOC(=O)Cn1c(COc2cccc(OC)c2)[n+](C)c2ccccc21`?
outcome [1]: inactive; outcome [2]: inactive

Which Tl flux remaining, % of negative control (hits give low values) [1] does the source give for `CC(C)(c1ccccc1)c1ccc(OCCN2CCCC2)cc1` here?
The Tl flux remaining, % of negative control (hits give low values) was 44% (active).

And the outcome [2]?
The outcome was “inactive”.

With `Cn1c(SCC(=O)N2CCCc3ccccc32)nc2ccccc2c1=O` as the compound, how does the Tl flux remaining, % of negative control (hits give low values) [1] read?
Its Tl flux remaining, % of negative control (hits give low values) is 71.5% (active).

What about the FluxOR signal as % of negative control (100 = no effect) [2] of the same compound?
The FluxOR signal as % of negative control (100 = no effect) was 66.5% (active).

For `OCCNCc1cccc(OCc2ccccc2Cl)c1`, which Tl flux remaining, % of negative control (hits give low values) [1] is on record?
Its Tl flux remaining, % of negative control (hits give low values) is 62% (active).

And the outcome [2]?
The outcome was “inactive”.

For `COc1ccc(C(CCNCc2ccccc2F)c2ccc(F)cc2)cc1` (stereo not given), which Tl flux remaining, % of negative control (hits give low values) [1] is on record?
The Tl flux remaining, % of negative control (hits give low values) was 39.5% (active).

What about the outcome [2] of the same compound?
The outcome was “inactive”.

With `COc1ccc(CN2CCC(c3nc4ccc(Cl)cc4[nH]3)CC2)cc1` as the compound, how does the Tl flux remaining, % of negative control (hits give low values) [1] read?
The Tl flux remaining, % of negative control (hits give low values) was 30% (active).

And the outcome [2]?
Its outcome is “inactive”.

Which Tl flux remaining, % of negative control (hits give low values) [1] does the source give for `O=C(Cc1c[nH]c2ccccc12)OCCOC(=O)Cc1c[nH]c2ccccc12` here?
Its Tl flux remaining, % of negative control (hits give low values) is 48.5% (active).

And the outcome [2]?
Its outcome is “inactive”.

Which results are given for `Clc1c(OCCCn2ccnc2)ccc2ccccc12`?
outcome [1]: inactive; outcome [2]: inactive

What does the source list for `C(=C\c1ccccc1)/CSc1nnc(-c2cccnc2)n1Cc1ccco1`?
Tl flux remaining, % of negative control (hits give low values) [1]: 37% (active); outcome [2]: inactive

Which Tl flux remaining, % of negative control (hits give low values) [1] does the source give for `Cc1nnc(SCc2ccc(C(=O)c3ccc(Cl)cc3)o2)n1-c1ccccc1` here?
The Tl flux remaining, % of negative control (hits give low values) was 66% (active).

What about the outcome [2] of the same compound?
The outcome was “inactive”.

What about the outcome [3] of the same compound?
The outcome was “inactive”.

What about the outcome [4] of the same compound?
Its outcome is “inactive”.

And the inhibition [5]?
Its inhibition is 19% (active).

And the membrane potential signal change [6]?
The membrane potential signal change was 116% (active).

And the outcome [7]?
Its outcome is “inactive”.

What about the percent change from control (negative = decrease, positive = increase) [8] of the same compound?
The percent change from control (negative = decrease, positive = increase) was 23.5% (active).

What about the outcome [9] of the same compound?
The outcome was “inactive”.

And the inhibition [10]?
The inhibition was 62% (active).

Which results are given for `C/C=C(/C)C(=O)OC1Cc2c(ccc3ccc(=O)oc23)OC1(C)C` (stereo not given)?
Tl flux remaining, % of negative control (hits give low values) [1]: 63% (active); outcome [2]: inactive; outcome [3]: inactive; outcome [4]: inactive; outcome [5]: inactive

With `CC(NCc1ccccc1OC1CCCC1)c1ccccc1` (stereo not given) as the compound, how does the Tl flux remaining, % of negative control (hits give low values) [1] read?
The Tl flux remaining, % of negative control (hits give low values) was 23.5% (active).

And the outcome [2]?
Its outcome is “inactive”.

What about the outcome [3] of the same compound?
The outcome was “inactive”.

And the outcome [4]?
The outcome was “inactive”.

What about the inhibition [5] of the same compound?
Its inhibition is 23.4% (active).

What about the membrane potential signal change [6] of the same compound?
The membrane potential signal change was 416% (active).

And the outcome [7]?
Its outcome is “inactive”.

And the percent change from control (negative = decrease, positive = increase) [8]?
The percent change from control (negative = decrease, positive = increase) was 114% (active).

What about the inhibition [9] of the same compound?
The inhibition was 79.5% (active).

What about the inhibition [10] of the same compound?
The inhibition was 83% (active).

What about the activation [11] of the same compound?
The activation was 122% (active).

With `Cc1ccccc1C(=O)NCCN=C1NS(=O)(=O)c2ccccc21` as the compound, how does the outcome [1] read?
The outcome was “inactive”.

And the outcome [2]?
The outcome was “inactive”.

What about the outcome [3] of the same compound?
Its outcome is “inactive”.

What about the outcome [4] of the same compound?
The outcome was “inactive”.

And the outcome [5]?
The outcome was “inactive”.
